Results filed as inconclusive are left out. The source made the active and inactive calls. Calls come from the whole dose curve; as a rule, active = well fitted inhibition curve with a large enough effect; inconclusive = small, poorly fitted or top-dose-only effect; inactive = no such curve, though single readings can be large or run the other way.
Assay: qHTS Screen of the MIPE 4.0 Collection Against Ewings Sarcoma (TC71) (AID 1259253); note: nearly all actives have a fitted effect of over 40% in size
Conditions: TC71 Ewing sarcoma viability, CellTiter-Glo, 48 h; series mostly up to 45.8 µM
Method in brief: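 Measured: ATP luminescence (CellTiter-Glo) 10 min after reagent addition, following 48 h drug treatment. Relative luciferase units converted to percent activity, with no-cell wells as full and DMSO wells as zero inhibition.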
Potency is the fitted concentration of half-maximal effect.

**Q.** Which Potency does the source give for `C=C1c2cccc(O)c2C(O)=C2C(=O)[C@@]3(O)C(O)=C(C(N)=O)C(=O)[C@@H](N(C)C)[C@@H]3[C@@H](O)[C@H]12` here?
**A.** 20.9 µM (active)

**Q.** Which Potency does the source give for `C[C@@]1(c2cc(-c3cncnc3)c(F)cc2F)CCSC(N)=N1` here?
**A.** inactive

**Q.** Which Potency does the source give for `Cc1cc(CS(=O)(=O)c2ccccc2)cc(OCc2ccc(CN3CCC[C@H]3CO)cc2)c1` here?
**A.** 20.9 µM (active)

**Q.** With `O=C1Nc2ccc(I)cc2C1=Cc1cc(Br)c(O)c(Br)c1` as the compound, how does the Potency read?
**A.** 18.7 µM (active)

**Q.** Which Potency does the source give for `CCc1cccc(CC)c1NC(=O)N1Cc2[nH]nc(NC(=O)c3ccc(N4CCN(C)CC4)cc3)c2C1` here?
**A.** 4.18 µM (active)

**Q.** Which Potency does the source give for `Nc1[nH]nc2nnc(-c3c(-c4ccccc4)nn4ccccc34)cc12` here?
**A.** 8.33 µM (active)

**Q.** With `Cc1nc(NC(=O)N2CCC[C@@H]2C(N)=O)sc1-c1csc(C(C)(C)C)n1` as the compound, how does the Potency read?
**A.** 6.62 µM (active)

**Q.** For `CCCCc1ccc(NS(=O)(=O)c2ccc(C)c(C(=O)N3CCN(c4cccc(C)c4C)CC3)c2)cc1`, which Potency is on record?
**A.** 20.9 µM (active)

**Q.** For `CCNC(=O)c1noc(-c2cc(C(C)C)c(O)cc2O)c1-c1ccc(CN2CCOCC2)cc1`, which Potency is on record?
**A.** 0.118 µM (active)

**Q.** With `N#CC1(c2cccc(C(=O)Nc3cc(Oc4ccc5nc(NC(=O)C6CC6)sc5n4)ccc3F)c2Cl)CC1` as the compound, how does the Potency read?
**A.** 16.6 µM (active)

**Q.** For `CC1C(=O)OC2C(O)C34C5CC(C(C)(C)C)C36C(OC(=O)C6O)OC4(C(=O)O5)C12O` (stereo not drawn), which Potency is on record?
**A.** 14.8 µM (active)

**Q.** With `CN(C)CCOc1ccc(C(=C(CCCl)c2ccccc2)c2ccccc2)cc1` as the compound, how does the Potency read?
**A.** 3.72 µM (active)

**Q.** With `COc1ccc(-c2cc(=O)c3c(O)cc(O[C@@H]4O[C@H](CO[C@@H]5O[C@@H](C)[C@H](O)[C@@H](O)[C@@H]5O)[C@@H](O)[C@H](O)[C@@H]4O)cc3o2)cc1O` as the compound, how does the Potency read?
**A.** 18.7 µM (active)
